Screening results as filed in PubChem BioAssay.
HCMV inh – human cytomegalovirus inhibition; HFF cells, HCMV-luciferase reporter, 72 h; active compounds read low; 410,000 compounds, 4.5% hits; activity change, negative = inhibition, % at 57.5 µM; AID 1259415; in the data active means activity change below about -60%; inconclusive means no clear call, values can overlap the other calls; inactive means above about -39%
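Luciferase read-out from HCMV-luciferase-infected HFFs (MOI 1 PFU/cell) 72 h post infection at 37C; compounds added after 16 h cell attachment; activity normalized between buffer-only basal and Salinomycin (10uM) inhibitor controls.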
VACV Venus inh – vaccinia inhibition (Venus reporter). 330,000 compounds, 0.46% hits. Potency, µM (top dose mostly 36.5 µM), for inactives: at the highest dose activity change, negative = inhibition, actives largely listed as inhibitors. Vaccinia virus Venus reporter expression, fluorescence; calls by dose curve; tested in A549 cells; further: potency means the concentration at half of the fitted maximal effect; nearly all actives have a fitted effect of over 30% in size
HCV inh – blocks hepatitis C virus | Potency, µM (series often up to 41.8 µM), inactives show top-dose activity change, negative = inhibition, actives largely listed as inhibitors | 340,000 compounds, 3.4% hits | Huh7.5.1 HCVcc-Cre infection, luciferase reporter, 44 h; further: potency means the concentration at half of the fitted maximal effect
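Seed cells (1,000/well) for 4 h; treat with compound and infect with HCVcc-Cre, moi about 0.5. Incubate 44 h, then detect luciferase activity.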
FBPA Giardia inh – Giardia lamblia aldolase inhibition | A8B2U2 | purified Giardia FBPA | Potency, µM (doses to about 59.6 µM), for inactives: at the top dose activity, negative = inhibition, usual class: inhibitors | 290,000 compounds, 0.71% hits | AID 2451; further: potency means the concentration at half of the fitted maximal effect; nearly all actives have a fitted effect of over 55% in size
Target sequence (A8B2U2 whole entry, looked up): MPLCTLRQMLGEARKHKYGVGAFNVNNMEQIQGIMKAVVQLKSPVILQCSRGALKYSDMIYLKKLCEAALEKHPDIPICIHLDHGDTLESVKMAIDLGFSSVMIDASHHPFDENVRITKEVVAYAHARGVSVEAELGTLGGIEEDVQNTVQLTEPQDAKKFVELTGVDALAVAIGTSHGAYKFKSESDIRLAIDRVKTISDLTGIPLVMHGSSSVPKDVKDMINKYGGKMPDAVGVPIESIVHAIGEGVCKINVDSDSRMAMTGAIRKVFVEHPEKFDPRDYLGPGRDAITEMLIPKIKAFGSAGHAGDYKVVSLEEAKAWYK
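Giardia FBPA (40 nM reagent) was preincubated 10 min at RT with compound (up to 57.5 uM final), then substrate plus GAPDH/TPI/NAD/arsenate coupling system with diaphorase/resazurin was added; resorufin fluorescence (525/598 nm) was read after 20 min.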
FMDV antiviral – foot and mouth disease virus antiviral activity. 410,000 compounds, 1.2% hits. Potency, µM (highest dose often 57.9 µM), for the others: at the highest dose activity change, negative = inhibition, hits mostly inhibitors. AID 1159524. FMDV antiviral cell-based qHTS; calls by dose curve; tested in HEK293T cells; further: read-out not given here; potency means the concentration at half of the fitted maximal effect; nearly all actives have a fitted effect of over 45% in size
Vaccinia mCherry – inhibitors of vaccinia virus infection (mCherry reporter signal); 310,000 compounds, 0.63% hits; Vaccinia virus mCherry reporter infection, fluorescence; Potency, µM (highest dose often 36.5 µM), for inactives: at the highest dose activity change, negative = inhibition, hits mostly inhibitors; calls by dose curve; tested in A549 cells; further: potency means the concentration at half of the fitted maximal effect; nearly all actives have a fitted effect of over 35% in size
* hit, by the source's call; i = inactive; ? = inconclusive; . = not tested or not shown; ! = repeats disagree; [ ] = dose if it differs, or a comment. Compounds with a hit are over-represented: about 7.5% of the library has one in this group of screens. Unless noted, the call rests on the fitted dose curve; in most records, active means well fitted curve in the direction sought with a large enough effect; inconclusive means small, poorly fitted or top-dose-only effect, or another doubt; inactive means no such curve, though single readings can be large; an effect the other way counts as inactive or inconclusive. On the % scale 0 is the no-effect control and ±100 the full control effect.

SMILES	HCMV inh	VACV Venus inh	HCV inh	FBPA Giardia inh	FMDV antiviral	Vaccinia mCherry
CC(CNC(=O)c1csc2c1CCCCC2)c1ccccc1 (stereo not given)	27	-8%	.	.	43%	-9%
NC(=O)c1ccsc1NC(=O)COC(=O)CNC(=O)c1ccc(Cl)cc1	3	-10%	9%	.	-17%	-2%
Cc1nc2ccc(NC(=O)CCS(=O)(=O)c3ccccc3)cc2s1	-2	.	-9%	29%	44%	.
O=S(=O)(CCN1CCN(c2ccccc2O)CC1)c1ccc(Cl)cc1	-23	?	.	.	-29%	?
CC1(C)C(=O)OC(c2cc(Br)ccc2O)C(C)(C)C1=O (stereo not given)	?	?	13%	0%	35µM*	-16%
CC(C)(C)c1nn(-c2ccccc2)c2[nH]c(=O)c(CNCc3ccc4c(c3)OCO4)cc12	-32	0%	-28%	-3%	.	?
COc1cc(OC)c2c(=O)c(OC)c(-c3ccc(OC)c(OC)c3)oc2c1	.	0%	1.1µM*	-2%	5%	-13%
Nc1ccc(N2CCOCC2)c2nonc12	17	-14%	25%	2.8µM*	-3%	-8%
O=c1cc(-c2ccccc2)oc2ccc3ccccc3c12	?	?	.	.	?	-20%
CCOC(=O)CC1C(=O)NCCN1C1CCCC1 (stereo not given)	-7	21%	16%	-2%	-21%	i
COc1ccc(-n2cc3ccc([N+](=O)[O-])cc3n2)cc1	-96*	4%	?	-6%	-35%	?
CCN(CC)CCNC(=O)c1cc2cc(Br)ccc2s1	4	-17%	13µM*	3%	-6%	-12%
COc1cc2c(cc1OC)C(C)N(C(=O)c1ccc(Cl)c(S(=O)(=O)N3CCCCC3)c1)CC2 (stereo not given)	-64*	.	8.9µM*	-13%	-28%	.
COc1cc(/C=C/C(=O)CC(=O)/C=C/c2ccc(O)c(OC)c2)ccc1O	-35	9%	?	?	?	15%
O=C(Nc1ccncc1)c1cccc(S(=O)(=O)N2CCN(c3ccc(F)cc3)CC2)c1	-71*	-29%	?	.	20µM*	?
CCC(=O)N1CCCc2cc(S(=O)(=O)Nc3ccc(C)c(C)c3)ccc21	-17	-9%	.	.	0%	0%
CCS(=O)(=O)N1CC2(CN(C(=O)Cc3ccccn3)[C@@H](CO)c3[nH]c4cc(OC)ccc4c32)C1	2	.	.	.	.	.
Cn1cnnc1Sc1ccc(CN2CCOc3ccc(C4=Cc5ccccc5CC4)cc3C2)o1	.	-6%	.	.	20%	-23%
CCc1ccc(-n2cc(-c3ccc(F)cc3)[n+]3c2SCCC3)cc1	-87*	-6%	?	0%	-13%	-25%
Nc1nnnn1CC(=O)N/N=C/C=C/c1ccccc1	13	-3%[7.34 µM]	3%	1%	20%	i[7.34 µM]
Cn1c(SCc2ccccc2Br)nc2ccccc2c1=O	-26	.	9%	-1%	-30%	.
COc1ccccc1NS(=O)(=O)c1cc(NC(=O)C2CCC2)ccc1N1CCCCC1	-30	.	-15%	-7%	44%	.
COc1cccc(C(O)c2ncc(-c3ccc(Cl)cc3)[nH]2)c1 (stereo not given)	16	-28%	.	.	-4%	i
COc1ccc(NC(=O)N2c3ccc(OC)cc3[C@@H](NC(=O)c3ccc(C)s3)[C@H](C)[C@H]2c2ccccc2)cc1	2	.	.	.	.	.
O=C(Nc1ncc(Cc2cccc([N+](=O)[O-])c2)s1)c1ccco1	-72*	?	?	-3%	7%	i
SMILES	HCMV inh	VACV Venus inh	HCV inh	FBPA Giardia inh	FMDV antiviral	Vaccinia mCherry
Cc1cc(NC(=O)NC(=O)c2ccccc2NC(=O)C(C)N)ccc1Oc1ncc(Br)cn1 (stereo not given)	-83*	-29%	-23%	.	15%	-22%
COc1ccc(CNC(=O)C2CCN(c3nnc(C)c4c(C)n(-c5ccc(C)cc5)nc34)CC2)cc1	-107*	-14%	.	.	-22%	-17%
CN(C(=O)c1cccc(NC(=O)Cc2ccc(NC(=O)C3CCCN(C(=O)CCc4ccccc4)C3)cc2)c1)C1CC1 (stereo not given)	10	-7%	-2%[8.37 µM]	.	?	?
C[C@H](CO)N1C[C@H](C)[C@@H](CN(C)CC2CC2)Oc2c(NC(=O)Cc3ccccc3)cccc2C1=O	?	-19%	3.2µM*	.	36%	i
COc1ccc(NC(=O)CN2CCN(Cc3ccc4c(c3)OCO4)CC2)cc1OC	-12	-14%	-2%	18µM*	-3%	i
Cc1nc(C)c(CC(=O)N2CCOc3ccc(CN4CCOCC4)cc3C2)s1	.	-6%	.	.	-9%	-8%
COc1ccc(S(=O)(=O)NCCc2sc3nc(-c4ccc(C)cc4)nn3c2C)cc1C	-94*	-4%[7.34 µM]	.	.	4%	-6%[7.34 µM]
CCCNS(=O)(=O)c1ccc(OCC(=O)N2CCN(Cc3ccc4c(c3)OCO4)CC2)c(C)c1	?	-25%	7.9µM*	.	-21%	i
Cc1ccc(-c2csc3nc(SCC(N)=O)n(Cc4ccccc4)c(=O)c23)cc1	-28	?	?	0%	32µM*	-9%
Cc1cc2c3c(c1)C(C)(c1ccccc1)CC(C)(C)N3C(=O)C21C(C#N)=C(N)OC2=C1C(=O)CC(C)(C)C2 (stereo not given)	-72*	.	?	-14%	?	.
Oc1ccccc1N=Cc1sc2ccccc2c1Cl	-76*	-19%	-26%	-26%	8%	?
CC(C)c1ccc(NC(=O)C2(C)Cc3c(-c4ccc(C(N)=O)cc4)ccnc3O2)cc1 (stereo not given)	-26	?	.	.	-29%	-17%
COc1ccc(C2CC(c3ccccc3)=NN2c2ccc(N)cc2)cc1 (stereo not given)	19	-19%	-11%	-13%	40µM*	-7%
c1ccc(-c2nc3ccccc3n2C(c2ccccc2)c2nc3ccccc3[nH]2)cc1 (stereo not given)	57	3%	.	.	24%	i
CC(C)Oc1ccc(C(=O)/C(=C\c2cccs2)c2nc3ccccc3o2)cc1	-73*	5%	?	1%	-26%	-5%
COc1cccc(-n2c(-c3ccco3)nc3c(cnn3-c3ccccc3C)c2=O)c1	-33	-3%	.	.	14µM*	-14%
CCOC(=O)N/N=C/c1c(C)nn(-c2ccccc2Cl)c1Cl	37	-7%	?	-3%	20%	-9%
Cc1nc2c(c(=O)c3ccccc3n2C)c(=O)n1C1CCCC1	57	.	.	.	.	.
Cc1cc(-c2ccc(C)c(S(=O)(=O)N3CCN(c4ccc([N+](=O)[O-])cc4)CC3)c2)on1	-73*	-7%	?	.	-24%	i
O=C(CN1CCOCC1)Nc1nc(-c2ccccc2Cl)cs1	-18	.	-22%	-8%	-30%	.
O=C1CSc2ccc(S(=O)(=O)NCc3ccccc3Cl)cc2N1	-60*	.	-15%	.	77%	.
Oc1ccc(Nc2nccc3[nH]c(-c4ccccc4)cc23)cc1	-1	.	.	.	.	.
CN(CC(=O)Nc1ccc(Cl)c(C(F)(F)F)c1)C(=O)c1cccs1	11	-10%	?	.	-23%	-9%
Cc1ccc(NC(=O)/C(C#N)=C/c2cn(CC(=O)NCc3ccco3)c3ccccc23)cc1C	?	1%	2%	5%	11%	-12%
